Measurements: PubChem BioAssay
Values without a mark were called inactive. The rule behind the calls is not given here.

assay: inhibitors of hydroxyurea-induced Chk1 phosphorylation, primary screen, imaging, HeLa, phospho-Chk1 nuclear intensity (AID 1187); conditions: hydroxyurea-induced phospho-Chk1 immunofluorescence imaging, higher = more signal; note: test concentration not given here

Compound | z-score
CCOC(=O)C[C@H]1[C@H](OC(=O)c2ccc(C(=O)c3ccccc3)cc2)[C@@H](NC(=O)c2ccc(-c3ccccc3)cc2)c2cc(OCCCO)ccc2N1C(=O)c1ccc2ccccc2n1 | -0.596
CN(C)c1ccc(C(O)C2C=CC3C(=O)N(c4ccccc4)C(=O)C3N2Nc2ccccc2F)cc1 (stereo unspecified) | -0.817
CCCCCN1CC=CC23O[C@@H]4C=CCOC(=O)[C@@H]4[C@H]2C(=O)N(CCCCCCO)[C@@H]3C1=O (stereo partly specified) | 0.0434
C=C(COC)/C(=C/C[C@H](OC(=O)c1ccncc1)c1ccc(CO)o1)c1cc(C(=O)OC)ccc1OC | -0.437
Cn1cccc1C(O)C1C=CC2C(=O)NC(=O)C2N1Nc1ccccn1 (stereo unspecified) | -0.431
CC(C)N1CC=CC23O[C@@H]4C=CCCOC(=O)C4[C@H]2C(=O)N(CCCCCCO)[C@@H]3C1=O (stereo partly specified) | -0.286
O=C1c2ccccc2[C@@]2(Cc3ccccc3N(C3CC3)C2=O)[C@H](c2ccc(CO)cc2)N1Cc1ccccc1C(F)(F)F | 0.145
[N-]=[N+]=NCc1ccccc1C[C@]1(C(=O)NCc2ccccc2)N=C(c2ccc(OCCCO)cc2)O[C@H]1c1ccccc1N=[N+]=[N-] | -0.2
COc1ccc([Si](C)(C)[C@@H]2[C@@H](CC(=O)N3CCC[C@H]3CO)O[C@]3(C(=O)N(Cc4cccc(N5CCC5=O)c4)c4ccccc43)[C@H]2C)cc1 | 0.535
COc1ccc(CCNC(=O)[C@@H]2c3ccccc3C(=O)N(c3ccc(C)cn3)[C@H]2c2ccc(CO)cc2)cc1 | 0.259
O=C(CS)NCCCCCNC(=O)[C@@H]1C[C@@H]2C(=O)N[C@@H](Cc3ccccc3)C(=O)N2[C@@H]1c1ccc(O)cc1 | 0.886
C#C[C@@H](CC)O[Si](C#Cc1ccc(Oc2ccccc2)cc1)(C(C)C)C(C)C | -0.0725
COCC(=C=CC[C@@H](O)c1ccccc1OCCO)CCO | -0.534
C=CCOC(=O)[C@H]1[C@@H]2C(=O)O[C@@H](c3ccccc3)[C@@H](c3ccccc3)N2[C@@H](c2ccc(OCCOC(=O)[C@H]3C[C@H]4C(=O)N5CCC[C@H]5C(=O)N4[C@H]3c3cccc(OCCO)c3)cc2)[C@]12C(=O)Nc1ccc(I)cc12 | -0.305
CC(C)(C)OC(=O)CC[C@]1(C(=O)NCc2ccccc2)N=C(c2ccc(OCCCO)cc2)O[C@H]1c1ccccc1 | -0.062
COCCOC(=O)N1C(=O)[C@@]2(c3cc(C#Cc4ccc(OC)cc4)ccc31)[C@H](c1ccc(O)cc1)N1[C@H](c3ccccc3)[C@H](c3ccccc3)OC(=O)[C@H]1[C@@H]2C(N)=O | -0.461
C=CCN1C(=O)[C@]2(O[C@H](CCn3cc(CCO)nn3)[C@@H]([Si](C)(C)c3ccc(OC)cc3)[C@@H]2C)c2cc(N3CCOC3=O)ccc21 | -0.5
O=C1O[C@@H](c2ccccc2)[C@@H](c2ccccc2)N2[C@@H](c3ccc(O)cc3)[C@]3(C(=O)Nc4ccccc43)[C@@H](C(=O)O)[C@H]12 | 0.166

Compound | z-score
C=CCOC(=O)[C@H]1[C@@H]2C(=O)O[C@@H](c3ccccc3)[C@@H](c3ccccc3)N2[C@@H](c2ccc(OCCOC(=O)[C@H]3C[C@H]4C(=O)N[C@@H](Cc5ccccc5)C(=O)N4[C@H]3c3ccc(O)cc3)cc2)[C@]12C(=O)Nc1ccccc12 | 0.685
CC(C)C[C@@H]1NC(=O)[C@H]2C[C@@H](C(=O)NCCCCCCN(C)C)[C@@H](c3cccc(OCCO)c3)N2C1=O | 0.186
C/C=C\[C@@H](NCc1ccccc1Br)[C@@H](O)Cc1ccccc1 | 0.35
C=C(/C(=C/C[C@H](OC(=O)c1ccncc1)c1ccc(OCCO)cc1)c1cnc2ccccc2c1)C(C)C | -0.0461
O=C(CS)NCCCCCNC(=O)[C@H]1C[C@H]2C(=O)N3CCC[C@H]3C(=O)N2[C@H]1c1cccc(OCCO)c1 | -0.281
CCCCCN1CC=CC23O[C@@H]4C=CCOC(=O)[C@@H]4[C@H]2C(=O)N(C(CO)C(C)C)[C@@H]3C1=O (stereo partly specified) | 0.0917
Cc1ccc(S[C@]2(C(=O)NCC(F)(F)F)CC(=O)N(Cc3ccccc3Cl)[C@@H]2c2ccc(CO)cc2I)cc1 | 0.92
O=C1O[C@@H](c2ccccc2)[C@@H](c2ccccc2)N2[C@@H](c3ccc(OCCO)cc3)[C@]3(C(=O)Nc4ccccc43)[C@@H](C(=O)N3CCN(c4ncccn4)CC3)[C@H]12 | 0.644
CC(C)=C1C(=O)C(c2ccccc2)=C2CN3C(=O)N(CCc4ccccc4)C(=O)[C@]3(Cc3ccc(F)cc3)[C@H]21 | 0.314
N#Cc1ccc(NN2C(C(O)c3cccc4ccccc34)C=CC3C(=O)N(c4ccccc4)C(=O)C32)cc1 (stereo unspecified) | 0.137
COC(=O)C1=CCC(c2cccc(Cl)c2)O1 (stereo unspecified) | 0.498
COCCCNC(=O)[C@@]1(CCS(=O)(=O)c2ccccc2)N=C(c2ccc(OCCCO)cc2)O[C@H]1c1ccccc1 | -0.2
COCCOC(=O)N1C(=O)[C@@]2(c3cc(C#Cc4ccc(OC)cc4)ccc31)[C@H](C(=O)N1CCN(c3ncccn3)CC1)[C@H]1C(=O)O[C@H](c3ccccc3)[C@H](c3ccccc3)N1[C@@H]2c1ccc(OCCO)cc1 | -0.0346
CN(C)CCCNC(=O)[C@@H]1c2ccccc2C(=O)N(Cc2cc(F)cc(C(F)(F)F)c2)[C@H]1c1ccc(CO)cc1 | -0.0884
CCCC[C@@H](O)C1=C(C)C[C@H]2C(=O)N(Cc3ccccc3)C(=O)[C@H]2[C@H]1CO | 0.984
CC(C)OC(=O)C=C1C[C@@H](c2ccc(C#N)cc2)O[C@@H](c2ccc(C#N)cc2)O1 | 0.219
CN1C(=O)C2C(C1=O)C1C=C(CCCO)C2C(c2ccc(CN3CCCC3)cc2)N1C (stereo unspecified) | 0.185
COc1ccccc1CN1C(=O)c2ccccc2[C@@H](C(=O)NCC(F)(F)F)[C@@H]1c1ccc(CO)cc1 | 0.158
